Where “and” joins values, the source holds several entries; their conditions need not be identical. Equal values may be shown once. Records with an inconclusive call do not appear. Where a call stands in place of a potency, no number is given. Calls of active or inactive are those of the source. Calls follow the shape of the dose curve; as a rule, active = well fitted curve in the direction sought with a large enough effect; inconclusive = small, poorly fitted or top-dose-only effect, or another doubt; inactive = no such curve, though single readings can be large; an effect the other way counts as inactive or inconclusive.
Assays:
[1] = target: Calcium and integrin-binding protein 1 (Homo sapiens) (UniProt Q99828); test: Primary qHTS for Identification of Calcium Integrin Binding Protein 1 (CIB1) Competitor (AID 1508620);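 also: GST tagged CIB1 binding a fluorescein labelled alphaIIb integrin peptide tracer; top concentration of the series differs between compounds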
Method in brief: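 Fluorescence polarization competition: GST-tagged CIB1 (1 uM final) preincubated with compound 15 min at room temperature, then FITC-labelled alphaIIb peptide (100 nM final) added. After 15 min at room temperature, polarization read at Ex 480/Em 540.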

[2] = Primary qHTS for inhibitors of nuclear receptor binding SET domain protein 2 (NSD2) in an isogenic RCH-ACV NSD2 p.E1099K mutant (9B) (AID 1645876); also: nearly all actives have a fitted effect of over 70% in size; also: potency is read from the fitted curve at half-maximal effect
[3] = Primary qHTS for inhibitors of nuclear receptor binding SET domain protein 2 (NSD2) in an RCH-ACV wild type WT cells (2C) (AID 1645877); also: nearly all actives have a fitted effect of over 70% in size; also: potency is read from the fitted curve at half-maximal effect

Calcium and integrin-binding protein 1 (Homo sapiens), sequence (Q99828 whole entry, looked up): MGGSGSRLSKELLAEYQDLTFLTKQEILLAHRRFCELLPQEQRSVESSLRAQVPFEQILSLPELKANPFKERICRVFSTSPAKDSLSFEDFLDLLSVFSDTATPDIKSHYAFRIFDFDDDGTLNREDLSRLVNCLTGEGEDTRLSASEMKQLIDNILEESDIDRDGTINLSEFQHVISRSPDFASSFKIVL

CCN(Cc1cc(Nc2nc(C)cn3c(-c4cn[nH]c4)cnc23)sn1)C(C)(C)CO
Potency [1]: inactive | Potency [2]: 0.0092 µM (active) | Potency [3]: 0.0082 µM (active)

Cc1cc(C(=O)Nc2cc(Oc3ccc4nc(NC(=O)C5CC5)cn4n3)ccc2C)n(C)n1
Potency [1]: inactive | Potency [2]: 13.2 µM (active) | Potency [3]: 9.34 µM (active)

CC(=O)O[C@]1(C(C)=O)CC[C@H]2[C@@H]3CCC4=CC(=O)CCC4=C3[C@@H](c3ccc(N(C)C)cc3)C[C@@]21C
Potency [1]: inactive | Potency [2]: 23 µM (active) | Potency [3]: 23 µM (active)

CCCCCCCCC(=O)N[C@H](CN1CCCC1)[C@H](O)c1ccc2c(c1)OCCO2
Potency [1]: inactive | Potency [2]: 23 µM (active) | Potency [3]: 18.3 µM (active)

CC[C@@H](C)[C@@H]1OC2(C=C[C@H]1C)C[C@@H]1C[C@H](C/C=C(\C)[C@H](O[C@H]3C[C@H](OC)[C@H](O[C@H]4C[C@H](OC)[C@H](NC(C)=O)[C@H](C)O4)[C@H](C)O3)[C@H](C)/C=C/C=C3\CO[C@H]4[C@H](O)C(C)=C[C@@H](C(=O)O1)[C@@]34O)O2 (some centres not stated)
Potency [1]: inactive | Potency [2]: 8.01 µM (active) | Potency [3]: 5.05 µM (active)

COc1cc(C(C)C)c(Oc2cnc(N)nc2N)cc1I
Potency [1]: inactive | Potency [2]: 16.3 µM (active) | Potency [3]: 16.3 µM (active)

CNC(C)C(=O)NC(C(=O)N1CCCC1C(=O)Nc1snnc1-c1ccccc1)C1CCCCC1 (configuration not stated)
Potency [1]: inactive | Potency [2]: inactive | Potency [3]: inactive

C=C1C(=O)O[C@@H]2/C=C(/C)[C@@H](OC(C)=O)C/C=C(\C)C[C@@H](OC(=O)/C(=C/CO)CO)[C@@H]12
Potency [1]: inactive | Potency [2]: 7.09 µM (active) | Potency [3]: 3.17 µM (active)

Cc1c[nH]c2ncnc(N3CCC(CN)(C(=O)Nc4cccc(OC(=O)N(C)C)c4)CC3)c12
Potency [1]: inactive | Potency [2]: 9.34 µM (active) and 7.42 µM (active) | Potency [3]: 10.5 µM (active) and 11.8 µM (active)

C=C1C(=O)OC2/C=C(\C)CC/C=C(\C=O)C(OC)C(OC(=O)C(C)CC)C12 (configuration not stated)
Potency [1]: inactive | Potency [2]: 7.13 µM (active) | Potency [3]: 2.84 µM (active)

C=C1C(=O)O[C@@H]2C[C@]3(C)[C@@H](CCC(C)O)[C@@H]3C[C@H]12 (some centres not stated)
Potency [1]: inactive | Potency [2]: 18.3 µM (active) | Potency [3]: 14.5 µM (active)

COC1=CC(=O)C[C@@H](C)[C@@]12Oc1c(Cl)c(OC)cc(OC)c1C2=O
Potency [1]: inactive | Potency [2]: inactive | Potency [3]: inactive

C=C1C(=O)O[C@@H]2[C@H]1CCC(C)=C(CCC(=O)O)[C@@]2(C)O
Potency [1]: inactive | Potency [2]: 20.5 µM (active) | Potency [3]: 10.3 µM (active)

COc1ccc(CCO[C@@H]2O[C@H](CO[C@H]3OC[C@](O)(CO)[C@H]3O)[C@@H](OC(=O)/C=C/c3ccc(O)c(O)c3)[C@H](O[C@@H]3O[C@@H](C)[C@H](O)[C@@H](O)[C@H]3O)[C@H]2O)cc1OC
Potency [1]: inactive | Potency [2]: 6.08 µM (active) | Potency [3]: 4.83 µM (active)

COc1ccc(C2(N(C)C(=O)c3ccc(NC(=O)c4ccco4)cc3)CCOCC2)cc1
Potency [1]: inactive | Potency [2]: inactive | Potency [3]: inactive

COc1cc2c(NC3CCN(C(C)C)CC3)nc(N3CCC(F)(F)CC3)nc2cc1OCCCN1CCCC1
Potency [1]: inactive | Potency [2]: 20.5 µM (active) | Potency [3]: 11.5 µM (active)

CCC/C=C\C=C/CCc1cc(O)c([C@@H]2O[C@H](CO)[C@@H](O)[C@H](O)[C@H]2O)c(O)c1C(=O)OC
Potency [1]: inactive | Potency [2]: inactive | Potency [3]: inactive

COc1cc2c(cc1NS(=O)(=O)c1ccc(Br)cc1C)n(C)c(=O)n2C
Potency [1]: inactive | Potency [2]: 7.28 µM (active) | Potency [3]: 7.28 µM (active)

C/C(=C\CO[C@@H]1O[C@H](CO[C@H]2OC[C@](O)(CO)[C@H]2O)[C@@H](O)[C@H](O)[C@H]1O)C(C)(C)O
Potency [1]: inactive | Potency [2]: inactive | Potency [3]: inactive

Cc1nc(NC(=O)N2CCC[C@H]2C(N)=O)sc1-c1ccnc(C(C)(C)C(F)(F)F)c1
Potency [1]: inactive | Potency [2]: 1.63 µM (active) and 2.63 µM (active) | Potency [3]: 1.63 µM (active) and 2.95 µM (active)

CC(C)(F)CC(NC(c1ccc(-c2ccc(S(C)(=O)=O)cc2)cc1)C(F)(F)F)C(=O)NC1(C#N)CC1 (configuration not stated)
Potency [1]: inactive | Potency [2]: inactive | Potency [3]: inactive

CC(C)=CCC[C@](C)(O[C@@H]1O[C@H](CO[C@@H]2OC[C@@H](O)[C@H](O)[C@H]2O)[C@@H](O)[C@H](O)[C@H]1O)[C@H]1CC[C@]2(C)[C@@H]1[C@H](O)C[C@@H]1[C@@]3(C)CC[C@H](O[C@@H]4O[C@H](CO)[C@@H](O)[C@H](O)[C@H]4O)C(C)(C)[C@@H]3CC[C@]12C
Potency [1]: inactive | Potency [2]: inactive | Potency [3]: inactive

CC(O)(C(=O)C1CC1(CO)COC1OC(CO)C(O)C(O)C1O)C1C(O)CC2C3CC=C4CC(O)CC(O)C4(C)C3C(O)CC21C (configuration not stated)
Potency [1]: inactive | Potency [2]: 0.342 µM (active) | Potency [3]: 0.383 µM (active)

C=CS(=O)(=O)NC1CCN(C(=O)CNc2cc(I)c(Cl)cc2OC)CC1
Potency [1]: inactive | Potency [2]: 4.59 µM (active) | Potency [3]: 3.25 µM (active)

CCn1c(-c2nonc2N)nc2c(C#CC(C)(C)O)ncc(OCC3CCCNC3)c21 (configuration not stated)
Potency [1]: inactive | Potency [2]: 1.03 µM (active) | Potency [3]: 1.45 µM (active)

CC(C)/C=C1\NC(=O)C(C(C)C)n2c1nc1ccccc1c2=O (configuration not stated)
Potency [1]: inactive | Potency [2]: inactive | Potency [3]: inactive

OC1C=C2C3CN(Cc4cc5c(cc43)OCO5)C2CC1O (configuration not stated)
Potency [1]: inactive | Potency [2]: 6.49 µM (active) | Potency [3]: 7.28 µM (active)

O=C(NCCCNC(=O)c1ccc[nH]c1=O)c1cc(-c2ccccc2)on1
Potency [1]: inactive | Potency [2]: 8.33 µM (active) | Potency [3]: 9.34 µM (active)

C/C=C(\C)C(=O)O[C@H]1C=CC(=O)O[C@H]1/C=C/[C@@H](O)[C@H](C)O
Potency [1]: inactive | Potency [2]: 16.3 µM (active) | Potency [3]: 5.78 µM (active)

CC1(C)CC[C@]2(C(=O)O)CC[C@]3(C)C(=CCC4[C@@]5(C)C[C@@H](O)[C@H](O)C(CO)(CO)C5CC[C@]43C)C2[C@@H]1O (some centres not stated)
Potency [1]: inactive | Potency [2]: 8.93 µM (active) | Potency [3]: 8.93 µM (active)

CC(C)C[C@@H](N)C(=O)N[C@H]1C(=O)N[C@@H](CC(N)=O)C(=O)N[C@H]2C(=O)N[C@H]3C(=O)N[C@H](C(=O)N[C@H](C(=O)O)c4cc(O)cc(O)c4-c4cc3ccc4O)[C@H](O)c3ccc(c(Cl)c3)Oc3cc2cc(c3O[C@@H]2O[C@H](CO)[C@@H](O)[C@H](O)[C@H]2O[C@H]2C[C@](C)(N)[C@H](O)[C@H](C)O2)Oc2ccc(cc2Cl)[C@H]1O
Potency [1]: inactive | Potency [2]: inactive | Potency [3]: inactive

C[C@H](Nc1ncnc2nc[nH]c12)c1cc2cccc(Cl)c2c(=O)n1-c1ccccc1
Potency [1]: inactive | Potency [2]: 4.09 µM (active) and 372 nM (active) | Potency [3]: 7.28 µM (active) and 4.68 µM (active)

COC(CCc1ccc(O)cc1)CC(=O)CCc1ccc(O)cc1 (configuration not stated)
Potency [1]: inactive | Potency [2]: 5.67 µM (active) | Potency [3]: 8.98 µM (active)

CCOc1cc(C(C)(C)C)ccc1C1=NC(C)(c2ccc(Cl)cc2)C(C)(c2ccc(Cl)cc2)N1C(=O)N1CCN(CCCS(C)(=O)=O)CC1 (configuration not stated)
Potency [1]: inactive | Potency [2]: 0.817 µM (active) | Potency [3]: 0.258 µM (active)

COC1C=C(C)C(O)(CO)C2(C)CCCC(C)(C)C12 (configuration not stated)
Potency [1]: inactive | Potency [2]: inactive | Potency [3]: inactive

CNc1nc(Nc2ccc(C(=O)N3CCOCC3)cc2OC)nc2[nH]cc(Cl)c12
Potency [1]: inactive | Potency [2]: 4.09 µM (active) | Potency [3]: 2.9 µM (active)

O=C1Nc2ccccc2-c2nc3ccccc3c(=O)n2-c2c(O)cccc21
Potency [1]: inactive | Potency [2]: inactive | Potency [3]: inactive

O=C1Cc2c([nH]c3ccc(Br)cc23)-c2ncccc2N1
Potency [1]: inactive | Potency [2]: 2.9 µM (active) | Potency [3]: 2.58 µM (active)

C[C@@H]1C[C@H]2O[C@@]3(O[C@@H]2C(C)(C)O)C(O)[C@@]2(C)C4CCC5C(C)(C)[C@@H](O[C@H]6OC[C@H](O)[C@@H](O)[C@@H]6O)CC[C@@]56C[C@@]46CC[C@]2(C)C13 (some centres not stated)
Potency [1]: inactive | Potency [2]: inactive | Potency [3]: inactive

CC(C)C[C@@H]1NC(=O)[C@@H](Cc2ccccc2)NC(=O)C(CCCCCC(=O)C2CO2)NC(=O)[C@@H]2CCCCN2C1=O (some centres not stated)
Potency [1]: inactive | Potency [2]: 0.0709 µM (active) | Potency [3]: 0.0252 µM (active)

C=C1C(=O)OC2/C=C(\C)CC3C=C(CC/C=C(\C)CCC12)C(=O)O3 (configuration not stated)
Potency [1]: inactive | Potency [2]: 12.7 µM (active) | Potency [3]: 4.5 µM (active)

COc1cc(F)c(F)c(Nc2ccc(I)cc2F)c1NS(=O)(=O)C1(CC(O)CO)CC1 (configuration not stated)
Potency [1]: inactive | Potency [2]: 18.3 µM (active) | Potency [3]: 25.8 µM (active)

COC(=O)Nc1cc(Nc2cc(NC3CC3)c3ncc(C#N)n3n2)c(Cl)c(N2CCN(C)CC2)c1
Potency [1]: inactive | Potency [2]: 0.742 µM (active) | Potency [3]: 0.372 µM (active)

Nc1nc2c(ncn2C2OC3COP(=O)(O)OC3C2O)c(=O)[nH]1 (configuration not stated)
Potency [1]: inactive | Potency [2]: inactive | Potency [3]: inactive

From PubChem BioAssay (NCATS)
